From PubChem BioAssay (NCI)
The panel holds about 79,000 compounds, 15% with a hit somewhere; the sample as a whole holds those more often. Activity calls are given as the source filed them. Rule as the data show it: active = growth inhibition above about 70%; inactive = the rest.

Key:
[1] = NCI Yeast Anticancer Drug Screen. Data for the rad52 strain (AID 147);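 also: 0% = growth of vehicle-treated control cultures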; conditions: S. cerevisiae rad52 mutant growth inhibition, stronger effect = higher value
Summary of the method: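 Genetically altered yeast (DNA damage repair defect) treated with compound; inhibition calculated relative to vehicle.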

[2] = NCI Yeast Anticancer Drug Screen. Data for the wt1 strain (AID 149);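 also: 0% = growth of vehicle-treated wt1 cultures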; conditions: S. cerevisiae wt1 strain (SPY 50644) growth inhibition, stronger effect = higher value
Summary of the method: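 Measured: growth of wt1 yeast under compound versus vehicle treatment, reported as inhibition.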

[3] = NCI Yeast Anticancer Drug Screen. Data for the rad50EPP+ strain (AID 151);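 also: 0% = growth of vehicle-treated control cultures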; conditions: S. cerevisiae rad50 mutant strain, stronger effect = higher value
Summary of the method: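 Strain rad50EPP+; compound exposure; % growth inhibition vs vehicle.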

[4] = NCI Yeast Anticancer Drug Screen. Data for the mgt1 strain (AID 153); conditions: S. cerevisiae mgt1 mutant growth inhibition, stronger effect = higher value
Summary of the method: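 Read-out: yeast growth inhibition vs vehicle control. Strain mgt1, drawn from a panel altered in DNA damage repair or cell cycle control.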

[5] = NCI Yeast Anticancer Drug Screen. Data for the rad50 strain (AID 155);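 also: 0% = growth of vehicle-only cultures of the same strain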; conditions: S. cerevisiae rad50 strain growth inhibition, stronger effect = higher value
Summary of the method: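 Growth of the mutant yeast was measured after compound exposure and referenced to vehicle-treated cultures.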

[6] = NCI Yeast Anticancer Drug Screen. Data for the mec2-1 strain (AID 157); conditions: S. cerevisiae mec2-1 strain, stronger effect = higher value
Summary of the method: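 Cells of the genetically defined mec2-1 yeast strain are incubated with test compound. Inhibition of growth is calculated against vehicle-treated controls.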

[7] = NCI Yeast Anticancer Drug Screen. Data for the rad14 strain (AID 159);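 also: 0% = growth of vehicle-treated control cultures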; conditions: S. cerevisiae rad14 strain growth inhibition, stronger effect = higher value
Summary of the method: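 Here, inhibition of yeast growth was measured after compound exposure, using a strain with a genetic defect in DNA damage repair and vehicle-treated cultures as the reference.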

[8] = NCI Yeast Anticancer Drug Screen. Data for the sgs1 mgt1 strain (AID 161);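 also: 0% = growth of cultures given vehicle only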; conditions: S. cerevisiae sgs1 mgt1 strain, stronger effect = higher value
Summary of the method: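 Read-out: growth inhibition vs vehicle controls. Cells: mutant yeast strain deficient in DNA damage repair.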

[9] = NCI Yeast Anticancer Drug Screen. Data for the CLN2oe strain (AID 163);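 also: 0% = growth of vehicle-only control cultures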; conditions: S. cerevisiae CLN2oe strain, stronger effect = higher value
Summary of the method: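 Strain altered in cell-cycle control, incubated with compound; growth compared to solvent-treated controls.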

[10] = NCI Yeast Anticancer Drug Screen. Data for the cln2 rad14 strain (AID 165);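 also: 0% = growth equal to vehicle treated cultures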; conditions: S. cerevisiae cln2 rad14 strain, stronger effect = higher value
Summary of the method: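 The screen exposed genetically defined yeast (cln2 rad14) to test compounds and scored growth inhibition relative to vehicle-treated controls.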

[11] = NCI Yeast Anticancer Drug Screen. Data for the bub3 strain (AID 167); conditions: S. cerevisiae bub3 mutant strain, stronger effect = higher value
Summary of the method: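 Whole-cell yeast assay. The mutant strain was incubated with compounds, and growth inhibition was determined by comparison with vehicle-treated cells.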

[12] = NCI Yeast Anticancer Drug Screen. Data for the mlh1 strain (AID 171);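 also: 0% = growth of vehicle-treated control cultures of the same strain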; conditions: S. cerevisiae mlh1 strain growth inhibition, stronger effect = higher value
Summary of the method: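 Yeast screen: mutant strain plus compound, growth scored against vehicle control wells.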

[13] = NCI Yeast Anticancer Drug Screen. Data for the sgs1 strain (AID 173);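 also: 0% = growth of vehicle-only control cultures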; conditions: S. cerevisiae sgs1 mutant, stronger effect = higher value
Summary of the method: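 Inhibition of yeast growth served as the measure. The mutant strain was treated with each compound, and growth was normalised to cultures receiving vehicle alone.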

[14] = NCI Yeast Anticancer Drug Screen. Data for the mlh1 rad18 strain (AID 175); conditions: S. cerevisiae mlh1 rad18 strain growth inhibition, stronger effect = higher value
Summary of the method: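 Compound-treated yeast growth, normalised to vehicle controls. Strain bears defined DNA repair mutations.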

[15] = at 5.0 µM (retest, dose inferred, filed as 0.5)
[16] = at 50.0 µM (retest, dose inferred, filed as 5.0)

Measured: growth inhibition

c1cc(-c2sc(-c3ccncc3)c(-c3ccncc3)c2-c2ccncc2)ccn1
inactive: [1]; at 1.2 µM 4% | [1]; at 3.7 µM 17% | [1]; at 11.0 µM 63% | [2]; at 1.2 µM 2% | [2]; at 3.7 µM -1% | [2]; at 11.0 µM 0% | [2]; at 33.0 µM 12% | [2]; at 100.0 µM 58% | [3]; at 1.2 µM 5% | [3]; at 3.7 µM 18% | [3]; at 11.0 µM 34% | [3]; at 33.0 µM 68% | [4]; at 1.2 µM 0% | [4]; at 3.7 µM 2% | [4]; at 11.0 µM 2% | [4]; at 33.0 µM 25% | [5]; at 1.2 µM 10% | [5]; at 3.7 µM 19% | [5]; [15] 12% | [5]; at 11.0 µM 69% | [6]; at 1.2 µM 3% | [6]; at 3.7 µM 3% | [6]; [15] -5% | [6]; at 11.0 µM 11% | [6]; at 33.0 µM 46% | [6]; [16] 0% | [6]; at 50.0 µM 21.1% | [7]; at 1.2 µM 3% | [7]; at 3.7 µM -4% | [7]; at 11.0 µM 5% | [7]; at 33.0 µM 26% | [8]; [15] -5% | [8]; [16] 50% | [8]; at 50.0 µM 46.8% | [9]; at 1.2 µM -7% | [9]; at 3.7 µM 1% | [9]; at 11.0 µM -1% | [9]; at 33.0 µM 25% | [10]; [15] -48% | [10]; [16] 5% | [10]; at 50.0 µM 45.6% | [11]; at 1.2 µM 1% | [11]; at 3.7 µM 7% | [11]; [15] -12% | [11]; at 11.0 µM 25% | [11]; at 33.0 µM 54% | [11]; [16] 18% | [11]; at 50.0 µM 51.1% | [12]; at 1.2 µM 7% | [12]; at 3.7 µM 4% | [12]; at 11.0 µM 7% | [12]; at 33.0 µM 16% | [13]; at 1.2 µM 3% | [13]; at 3.7 µM 7% | [13]; at 11.0 µM 15% | [13]; at 33.0 µM 42% | [14]; [15] 2% | [14]; [16] 46%
active: [1]; at 33.0 µM 91% | [1]; at 100.0 µM 97% | [3]; at 100.0 µM 82% | [4]; at 100.0 µM 87% | [5]; at 33.0 µM 90% | [5]; [16] 81% | [5]; at 50.0 µM 96.3% | [5]; at 100.0 µM 96% | [6]; at 100.0 µM 93% | [7]; at 100.0 µM 75% | [9]; at 100.0 µM 89% | [11]; at 100.0 µM 89% | [12]; at 100.0 µM 92% | [13]; at 100.0 µM 77% | [14]; at 50.0 µM 79.7%
